Measured values as given in PubChem BioAssay AID1159580 (chemical genetic matrix, 2015).
Values joined by “and” are separate entries in the source; they are usually repeats but may differ in a detail not shown here. Equal values may be shown once. Screen size: about 5,500 compounds; about 2,000 (36%) were called active. About 18% were inconclusive and are not listed. Rule as the data show it: active = normalized growth mostly below about 0.91 (no sharp cut-off); inconclusive = no clear call, values can overlap the other calls; inactive = mostly above about 0.92. This is one part of the list.

Experiment: chemical genetic growth profiling, strain panel (AID 1159580);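 also: tested at 20 µM; growth read once vehicle control cultures reached saturation at 30 °C; 1 = growth at the plate median or of vehicle wells; lower values mean less growth of the strain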
Details: S. cerevisiae deletion strains, growth OD

Measured: normalized growth

CC1(C)CC2C1CCC1(C)OC2(C)CCC1O (stereo not given)
inactive: locus YAL021C, strain ccr4, hits give low values 1.02 | locus YAL026C, strain drs2, hits give low values 1.05 | locus YAL030W, strain snc1, hits give low values 1.03 | locus YBL061C, strain skt5, hits give low values 1.03 | locus YBR009C, strain hhf1, hits give low values 1.03 | locus YBR021W, strain FUR4, hits give low values 1.03 | locus YBR023C, strain chs3, hits give low values 1.03 | locus YBR171W, strain sec66, hits give low values 1.03 | locus YBR229C, strain ROT2, hits give low values 1.02 | locus YBR231C, strain swc5, hits give low values 1.02 | locus YBR279W, strain paf1, hits give low values 1.02 | locus YCL011C, strain gbp2, hits give low values 1.02 | locus YCL016C, strain dcc1, hits give low values 1.01 | locus YCL029C, strain bik1, hits give low values 1.01 | locus YCL061C, strain MRC1, hits give low values 1.03 | locus YCL069W, strain vba3, hits give low values 1.03 | locus YCR088W, strain abp1, hits give low values 1.02 | locus YDL005C, strain med2, hits give low values 1.03 | locus YDL035C, strain GPR1, hits give low values 0.989 | locus YDL040C, strain nat1, hits give low values 1.01 | locus YDL074C, strain BRE1, hits give low values 1.02 | locus YDL101C, strain DUN1, hits give low values 1.03 | locus YDL185W, strain tfp1, hits give low values 1.01 | locus YDL192W, strain arf1, hits give low values 1 | locus YDR001C, strain nth1, hits give low values 1.02 | locus YDR069C, strain doa4, hits give low values 1.02 | locus YDR101C, strain arx1, hits give low values 0.993 | locus YDR137W, strain rgp1, hits give low values 1.03 | locus YDR159W, strain sac3, hits give low values 1.03 | locus YDR162C, strain NBP2, hits give low values 1.02 | locus YDR195W, strain ref2 1.02 | locus YDR297W, strain sur2, hits give low values 1.04 | locus YDR318W, strain mcm21, hits give low values 0.994 | locus YDR334W, strain swr1, hits give low values 1.03 | locus YDR335W, strain msn5, hits give low values 1.02 | locus YDR388W, hits give low values 1.01 | locus YDR392W, strain spt3, hits give low values 0.958 | locus YDR502C, strain sam2, hits give low values 1.03 | locus YEL003W, strain gim4, hits give low values 1.02 | locus YEL037C, strain rad23, hits give low values 1.02 | locus YEL061C, strain CIN8 (second series), hits give low values 1.02 | locus YER015W, strain faa2, hits give low values 1.04 | locus YER016W, strain bim1, hits give low values 1.02 | locus YER110C, hits give low values 1.01 | locus YER111C, strain swi4, hits give low values 1.02 | locus YER155C, strain BEM2 (second series), hits give low values 1.04 | locus YER155C, strain BEM2, hits give low values 0.996 | locus YER167W, strain BCK2, hits give low values 1 | locus YFR010W, strain ubp6, hits give low values 1.04 | locus YGL078C, strain dbp3, hits give low values 1.03 | locus YGL086W, strain mad1, hits give low values 1.02 | locus YGL167C, strain pmr1, hits give low values 1.03 | locus YGL173C, strain kem1, hits give low values 1.04 | locus YGL227W, strain vid30, hits give low values 1.01 | locus YGL240W, strain doc1, hits give low values 1.03 | locus YGL248W, strain PDE1, hits give low values 1.07 | locus YGL253W, strain hxk2, hits give low values 1.04 | locus YGR135W, strain pre9, hits give low values 1.08 | locus YGR229C, strain SMI1, hits give low values 0.978 | locus YGR252W, strain gcn5, hits give low values 1.11 | locus YHR013C, strain ard1, hits give low values 1.06 | locus YHR027C, strain rpn1, hits give low values 1.05 | locus YHR030C, strain SLT2, hits give low values 0.992 and 1.02 | locus YHR079C, strain IRE1 (second series), hits give low values 1.01 | locus YHR079C, strain IRE1, hits give low values 1.02 | locus YHR094C, strain hxt1, hits give low values 1.02 | locus YHR129C, strain ARP1, hits give low values 1.01 | locus YHR142W, strain chs7, hits give low values 1.02 | locus YHR200W, strain rpn10, hits give low values 1.03 | locus YIL066C, strain RNR3, hits give low values 1.01 | locus YIL073C, strain SPO22, hits give low values 1.02 | locus YIL125W, strain kgd1, hits give low values 0.999 | locus YIR030C, strain dcg1, hits give low values 1 | locus YJL092W, strain hpr5, hits give low values 1.03 | locus YJL095W, strain BCK1 (second series), hits give low values 1.03 | locus YJL095W, strain BCK1, hits give low values 1.09 and 1.03 | locus YJL115W, strain asf1, hits give low values 1.03 | locus YJL129C, strain trk1, hits give low values 1.05 | locus YJL134W, strain LCB3, hits give low values 1 | locus YJL154C, strain vps35, hits give low values 1.03 | locus YJL164C, strain tpk1, hits give low values 1.01 | locus YJL166W, strain qcr8, hits give low values 1.03 | locus YJL168C, strain set2, hits give low values 1.01 | locus YJL187C, strain SWE1 (second series), hits give low values 1.05 | locus YJR043C, strain POL32, hits give low values 0.976 | locus YJR066W, strain TOR1, hits give low values 0.959 | locus YJR075W, strain HOC1, hits give low values 1.01 | locus YKL009W, strain mrt4, hits give low values 0.984 | locus YKL068W, hits give low values 1 | locus YKL085W, strain MDH1 (second series), hits give low values 0.978 | locus YKL085W, strain MDH1, hits give low values 0.978 | locus YKL160W, strain elf1, hits give low values 1 | locus YKL190W, strain CNB1, hits give low values 1 | locus YKR001C, strain vps1, hits give low values 1.03 | locus YKR026C, strain gcn3, hits give low values 1.03 | locus YKR091W, strain srl3, hits give low values 1.01 | locus YLL001W, strain dnm1, hits give low values 0.991 | locus YLL026W, hits give low values 1.02 | locus YLL041C, strain sdh2, hits give low values 1.02 | locus YLR027C, strain aat2, hits give low values 1.02 | locus YLR039C, strain RIC1, hits give low values 1.05 | locus YLR058C, strain SHM2, hits give low values 1.03 | locus YLR102C, strain apc9, hits give low values 1 | locus YLR113W, strain HOG1, hits give low values 1.03 | locus YLR221C, strain rsa3, hits give low values 1.04 | locus YLR258W, strain gsy2, hits give low values 1.01 | locus YLR262C, strain YPT6 (second series), hits give low values 1.03 | locus YLR268W, strain sec22, hits give low values 0.981 | locus YLR320W, strain mms22, hits give low values 1.04 | locus YLR330W, strain CHS5, hits give low values 1 | locus YLR342W, strain FKS1 (second series), hits give low values 0.993 | locus YLR342W, strain FKS1, hits give low values 1.03 | locus YLR357W, strain rsc2, hits give low values 1.04 | locus YLR370C, strain arc18, hits give low values 1.02 | locus YLR371W, strain rom2, hits give low values 1.02 | locus YLR384C, strain iki3, hits give low values 1.02 | locus YLR418C, strain cdc73, hits give low values 1.08 | locus YML016C, strain PPZ1, hits give low values 1.01 | locus YML032C, strain rad52, hits give low values 1.02 | locus YML120C, strain ndi1, hits give low values 1.01 | locus YML124C, strain tub3, hits give low values 1.01 | locus YMR058W, strain fet3, hits give low values 1.04 | locus YMR078C, strain ctf18, hits give low values 1.02 | locus YMR125W, strain sto1, hits give low values 1.05 | locus YMR129W, hits give low values 1.01 | locus YMR205C, strain PFK2, hits give low values 1.04 | locus YMR223W, strain ubp8, hits give low values 1.01 | locus YMR231W, strain pep5, hits give low values 1.02 | locus YMR263W, strain SAP30, hits give low values 1.02 | locus YMR307W, strain GAS1, hits give low values 1.03 | locus YNL067W, strain RPL9B, hits give low values 1.04 | locus YNL071W, strain lat1, hits give low values 1.02 | locus YNL183C, strain NPR1, hits give low values 0.969 | locus YNL209W, strain ssb2, hits give low values 1.02 | locus YNL233W, strain BNI4, hits give low values 1.07 | locus YNL248C, strain rpa49, hits give low values 1.03 | locus YNL250W, strain rad50, hits give low values 1.04 | locus YNL271C, strain bni1, hits give low values 1.01 | locus YNL298W, strain CLA4, hits give low values 1.01 | locus YNL307C, strain MCK1, hits give low values 1.02 | locus YNL322C, strain KRE1 (second series), hits give low values 1.02 | locus YNR049C, strain mso1, hits give low values 1.06 | locus YNR052C, strain pop2, hits give low values 1.03 | locus YOL012C, strain htz1 1.1 | locus YOL147C, strain pex11, hits give low values 1.02 | locus YOR001W, strain rrp6, hits give low values 1.03 | locus YOR061W, strain CKA2, hits give low values 0.999 | locus YOR069W, strain VPS5, hits give low values 1 | locus YOR070C, strain gyp1, hits give low values 1.02 | locus YOR080W, strain dia2, hits give low values 1.05 | locus YOR083W, strain WHI5, hits give low values 1 | locus YOR106W, strain vam3, hits give low values 1 | locus YOR136W, strain idh2, hits give low values 1.02 | locus YOR144C, strain elg1, hits give low values 1 | locus YOR184W, strain ser1, hits give low values 0.981 | locus YOR231W, strain MKK1, hits give low values 1.02 | locus YOR265W, strain rbl2, hits give low values 1.03 | locus YOR270C, strain vph1, hits give low values 1.07 | locus YOR290C, strain snf2, hits give low values 1.01 | locus YOR316C, strain cot1, hits give low values 1.02 | locus YPL051W, strain arl3, hits give low values 1 | locus YPL078C, strain atp4, hits give low values 1.01 | locus YPL106C, strain sse1, hits give low values 1.04 | locus YPL240C, strain hsp82, hits give low values 1.02 | locus YPL256C, strain CLN2, hits give low values 1.03 | locus YPR119W, strain clb2, hits give low values 1 | locus YPR141C, strain kar3, hits give low values 0.987 | locus YPR163C, strain tif3, hits give low values 1.02 | locus YPR167C, strain met16, hits give low values 1.01 | strain wtn01, hits give low values 1
